This is a sample that favours compounds with a hit; in the whole collection about 1.3% have one here.
VHR inh abs = inhibitors of human VHR1 phosphatase (DUSP3) | inhibition, % at 13.3 µM | P51452 | recombinant VHR phosphatase, pNPP absorbance | hit rate 0.52% among 290,000; in the data active = inhibition above about 50%
Target sequence (P51452 whole entry, looked up): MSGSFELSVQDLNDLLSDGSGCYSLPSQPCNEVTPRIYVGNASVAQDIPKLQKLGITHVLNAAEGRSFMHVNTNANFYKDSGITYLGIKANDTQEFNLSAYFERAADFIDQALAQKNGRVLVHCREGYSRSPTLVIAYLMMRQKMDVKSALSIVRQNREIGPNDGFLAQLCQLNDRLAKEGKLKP
PriA SSB inh = blocks PriA binding to SSB C-terminal tail; inhibition, % at 33 µM; AlphaScreen SSBct-PriA binding, biotinylated peptide; AID 1272365; hit rate 0.6% among 430,000; in the data active = inhibition mostly above about 37%, no sharp cut-off; inactive = mostly below about 20%;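 note: plate controls were negative control peptide for no effect and reference peptide for full effect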
3CLpro inhibitor = SARS-CoV 3CLpro protease inhibition; inhibition, % at 6 µM; P0C6X7; recombinant SARS-CoV 3CLpro, quenched FRET peptide cleavage; hit rate 0.14% among 290,000; in the data active = inhibition above about 12%
Mtb hypoxia rep = reduces hypoxia-regulated biosensor signal in M. tuberculosis. hit rate 0.1% among 300,000. M. tuberculosis hypoxia-regulated fluorescent reporter, fluorescence. AID 1159583. fluorescence inhibition, % (no concentration beside the values); in the data active = fluorescence inhibition mostly above about 23%, no sharp cut-off; inactive = mostly below about 17%
CCHFV vOTU inh = blocks the CCHF virus ovarian tumor domain protease | CCHFV vOTU protease, Pep-AMC fluorescence | inhibition, % at 11.5 µM | hit rate 0.55% among 370,000; in the data active = inhibition above about 30%; note: 0% = vehicle wells with enzyme and 100% = no enzyme wells
Starred values were filed as active, the others as inactive; · = no result given.

SMILES	VHR inh abs	PriA SSB inh	3CLpro inhibitor	Mtb hypoxia rep	CCHFV vOTU inh
CSc1ccc(CNC(=O)CSc2nccn2-c2cccc(C(=O)NCc3ccco3)c2)cc1	·	46.0*	·	·	·
Nc1ccccc1N=Nc1ccccc1N	25.1	82.9*	-1.3	20.1	16.7
O=C(O)CC1C(=O)NCCN1Cc1cccc(C(F)(F)F)c1 (stereo not given)	·	-2.0	·	·	·
O=C(Cc1ccccc1)NCC(=O)N/N=C/c1ccc([N+](=O)[O-])s1	30.6	·	-1.0	·	30.6*
O=c1c2ccccc2c(-c2n[nH]c(=S)o2)nn1Cc1ccccc1	-15.7	-6.1	2.0	0.6	-1.5
CN1CCN(c2cc(N3CCN(C(=O)c4ccco4)CC3)c3c4c(onc24)-c2ccccc2C3=O)CC1	21.1	76.7*	-4.8	·	·
O=C(Cc1csc(Nc2cccc(Cl)c2)n1)Nc1ccc2c(c1)OCCO2	·	20.0*	·	·	·
FC(F)(F)c1ccc(CN2CCCCCC2)cc1	51.6*	-3.4	4.1	9.5	-14.7
COc1ccc(/C=C(\NC(=O)c2cccs2)C(=O)NN)cc1OC	52.0*	4.7	-0.1	6.4	2.5
Cc1ccc(NC(=S)NN=Cc2ccc([N+](=O)[O-])s2)cc1	·	61.9*	·	-1.6	·
Cc1ccc2sc(N(CCN(C)C)C(=O)c3ccc4c(c3)OCCO4)nc2c1C	·	40.0*	·	·	·
COc1cccc(Nc2c(Nc3cccc(OC)c3)c(=O)c2=O)c1	59.0*	-8.3	0.9	4.9	6.3
O=C(OCC(=O)N1CCOCC1)c1ccc(F)cc1Cl	11.3	-5.3	-1.4	4.7	15.3
Cc1cc(C(=O)Nc2cc(Br)ccc2O)on1	53.0*	-15.0	-4.3	-2.8	0.1
COc1ccccc1CCNC(=O)CSc1ccc(-c2ccc3c(c2)OCO3)nn1	·	67.0*	·	·	·
COCCNC(=S)Nc1ccccn1	18.2	-18.7	-0.4	6.3	5.2
OCc1ccc(-c2nn(Cc3ccccc3)c3ccccc23)o1	·	41.5*	·	6.9	-4.2
CC(O)(CNC(=O)NCc1cccs1)Cc1ccco1 (stereo not given)	·	-8.0	·	·	·
COc1ccc(Cl)c2sc(N3CCN(C(=O)c4ccccc4Oc4ccccc4)CC3)nc12	·	5.0	·	·	·
O=C(Cn1ncn2nc(-c3ccc(F)cc3)cc2c1=O)Nc1ccc2c(c1)OCCO2	·	3.0	·	·	·
COc1ccc(C=NNc2nnc(C)n2N)cc1OC	·	-11.3	·	0.4	·
O=C(c1ccccc1)N1CCN(C(=O)c2ccccc2)CC1	-22.4	-1.1	-0.9	3.2	3.9
CCOC(=O)C1(Cc2cccc(Cl)c2)CCCN(C(=O)c2ccco2)C1 (stereo not given)	1.6	-6.0	3.9	10.0	0.2
Oc1ccc(CNc2ccccc2)c2cccnc12	7.6	-15.7	1.0	2.6	·
O=C1/C(=C/c2ccco2)CCc2ccccc21	-1.7	-10.1	-3.0	0.5	-19.1
SMILES	VHR inh abs	PriA SSB inh	3CLpro inhibitor	Mtb hypoxia rep	CCHFV vOTU inh
O=C(Cc1c(C(=O)O)[nH]c2ccc(Cl)cc12)Nc1ccc2c(c1)OCCO2	51.7*	-8.4	6.7	·	11.6
COC(=O)CCCC1=CC2=C(c3ccccc3)C(=O)C(C)(OC(=O)C3CCCC3)C(=O)C2=CN1CC1CC1 (stereo not given)	11.1	-0.3	·	8.2	10.3
CCOC(=O)N1CCN(c2cc(NCCC(=O)O)c3c4c(onc24)-c2ccccc2C3=O)CC1	-16.1	71.0	0.1	4.3	·
CCCCCCCCSCc1ccc(O)c2ncccc12	·	73.2*	·	·	·
Cc1ccc(NC(=O)c2n[nH]nc2Nc2cccc(F)c2)c(Cl)c1	·	3.0	·	·	·
COC(=O)Nc1ccc(S(=O)(=O)N2CCC(C)CC2)cc1	16.1	-1.8	4.1	12.4	-8.8
Cn1nc(-c2ccc(F)cc2)cc1C(=O)N(CCc1ccccc1)Cc1ccccn1	·	-6.0	·	·	·
CSCC[C@@H](C(=O)Nc1ccc2c(c1)OCCO2)N1Cc2ccccc2C1=O	8.2	21.1	-1.5	-6.8	5.7
[O-][N+]1=c2ccc(Nc3ccccc3)cc2=NC12CCCCC2	7.1	57.0*	4.1	23.5	11.3
Cc1ccc(S(=O)(=O)N2CCN(C(=O)c3cc(S(=O)(=O)N4CCOCC4)c(Cl)cc3Cl)CC2)cc1	·	4.3	·	28.0*	15.2
CCOC(=O)c1ccc(N=Cc2nc(-c3ccccc3)oc2OC(C)=O)cc1	17.5	-10.1	-1.9	12.6	0.3
CCCn1c(SCC(=O)NC(C)(C)C)nnc1-c1ccco1	53.0*	-13.8	1.1	8.5	2.2
CCSc1nnc(NC(=O)[C@H](C)N2C(=O)C3CC=CCC3C2=O)s1 (stereo not given in full)	6.7	-18.2	0.3	29.9*	5.6
O=C(N/N=C/c1c[nH]c2ccccc12)c1ccccc1Cl	57.3*	·	-1.5	·	-2.9
CCOc1cc(C(=O)NCc2cnn3ccccc23)cc(OCC)c1OCC	·	-1.0	·	·	·
COc1cccc(NC(=O)CSc2nc(CC(=O)Nc3ccc(OC)c(Cl)c3)cs2)c1	·	-5.0	·	·	·
COc1ccc(NC(=O)CC2(CC(=O)O)CCCC2)cc1	24.0	1.2	2.5	-7.3	-4.3
O=C(c1ccc([N+](=O)[O-])o1)N1CCc2ccccc2C1	16.6	5.7	-3.4	47.5*	-3.5
CCCN1CCCc2cc(CCNC(=O)c3cc(Cl)ccc3OC)ccc21	·	66.0*	·	·	·
CC(=O)c1c(C)[nH]c(C(=O)OCc2ccc([N+](=O)[O-])cc2)c1C	52.0*	2.1	-8.2	1.6	12.2
Cc1cc(/C=C(\C#N)C(=O)N2CCCCC2)cc(C)c1O	57.6*	6.4	-1.5	-13.2	5.8
CCc1ccc(OC(=O)CN2C(=O)c3ccccc3C2=O)cc1	3.5	-8.7	6.8	6.9	-0.8
Cc1cnc(C(=O)NC(C)CCc2ccccc2)cn1 (stereo not given)	1.8	-4.7	3.9	38.5*	1.9
NC(=O)c1cc(-c2ccccc2)sc1NC(=O)c1ccccc1F	·	-47.0	·	·	·
CSc1cccc(Nc2c(C(=O)N3CCSCC3)cnc3ccc(F)cc23)c1	·	1.0	·	·	·
SMILES	VHR inh abs	PriA SSB inh	3CLpro inhibitor	Mtb hypoxia rep	CCHFV vOTU inh
CC(=O)c1ccc(OCC(=O)Nc2cc(-n3ccc4ccccc43)ncn2)cc1	·	12.0	·	·	·
COC1CCN(C(=O)Cn2ccc3ccccc32)CC1	·	-9.0	·	·	·
Cc1ccc2c(c1)C1CC(C)(O2)N(c2cccc(C(=O)N3CCN(c4ccccn4)CC3)c2)C(=O)N1 (stereo not given)	56.3*	7.4	-3.5	-4.2	12.3
CS(=O)(=O)N1CC(C(=O)NCCc2cccs2)C1	·	-13.0	·	·	·
CC(=NNC(=O)C1CCCN(S(=O)(=O)c2ccccc2)C1)c1ccccn1 (stereo not given)	·	48.8*	·	-5.8	·
COc1ccc(N2CCN(C(=O)c3ccc(S(=O)(=O)N4CCOCC4)cc3)CC2)cc1	51.2*	-17.8	-1.3	-0.4	-1.8
CCN1/C(=C\C=C\c2sc3ccccc3[n+]2CC)Sc2ccccc21	·	55.8*	·	·	·
O=C(Cc1cccs1)OCc1cc(-c2ccc3c(c2)OCO3)on1	·	-12.0	·	·	·
N#Cc1nc(COc2ccccc2)oc1N1CCCCC1	17.0	37.3	-1.4	·	2.9
CC(=O)Nc1ccc(S(=O)(=O)Nc2ccc(Nc3ccc(-n4ccc(C)n4)nn3)cc2)cc1	·	-8.0	·	·	·
COc1cc2cnc(-c3ccccc3)c(-c3cccc(C(F)(F)F)c3)c2cc1OC	·	45.0*	·	·	22.1
Cc1ccc(-c2csc3nnc(SCc4ccc5c(c4)OCO5)n23)cc1	·	7.0	·	·	·
